# Laboratory results: PubChem BioAssay (NCATS)
# “And” between values parts separate entries of the source, which are not always exact repeats. Equal values may be shown once. Results filed as inconclusive are left out. Entries that show only a call come without a potency. The source made the active and inactive calls. The call rests on the fitted dose curve; in most records, active means well fitted cell-killing curve with a large enough effect; inconclusive means small, poorly fitted or top-dose-only effect; inactive means no such curve, though single readings can be large or run the other way.
# Assay: qHTS of pediatric cancer cell lines to identify multiple opportunities for drug repurposing: Primary screen for SJ-GBM2 cells (AID 1347091)
# Settings: SJ-GBM2 viability, CellTiter-Glo luminescence, 48 h; series mostly up to 46 µM
# Source text: Drug repurposing or repositioning has been offered as a strategy for drug development in oncology programs. This approach has special potential for childhood cancers and other rare or orphan diseases, where the expected return on new drug development has been a disincentive to pharmaceuticals.
# In this project we exploit the poly-pharmacology of drugs to discover new indications via phenotypic screening of a panel of 19 well-characterized cell lines derived from solid tumors seen in children and adolescents. The goal is to identify approved drugs with previously unrecognized anticancer properties that has the potential to reveal new mechanisms and biological processes involved in carcinogenesis or drug resistance. We employed a titration-based paradigm (quantitative high-throughput screening or qHTS), where all compounds were tested at multiple concentrations for their effect on cell viability. Concentration-response curves (CRCs) were derived directly from the primary screen, and both potency and efficacy values were used to identify compounds with robust bioactivity profiles. We screened the NIH Chemical Genomics Center (NCGC) Pharmaceutical Collection (NPC) and Mechanism Interrogation Plate (MIPE) small molecule collections of approved and investigational compounds against these cell lines; and measured metabolically active cells after 48 hours of compound treatment as a proxy for cell viability.
# Assay Submitter: Nathalia J. Martinez, National Center for Advancing Translational Sciences, National Institutes of Health, Rockville, MD, USA; email: natalia.martinez@nih.gov
# [1] Shen, M et al. Quantitative high-throughput phenotypic screening of pediatric cancer cell lines identifies multiple opportunities for drug repurposing. Oncotarget 2017 Dec 19;9(4):4758-4772. PMID 29435139.
# The cells were obtained from University of North Carolina (UNC), Pediatric Preclinical Testing Program (PPT), and Coriell Institute (CI).
# qHTS cell viability assay:
# Cells were assayed in growth media at a density of 500-1,000 cells/well. Five microliters of cells were dispensed into 1,536-well, white, solid-bottom, TC-treated plates (Greiner Bio One) using a multidrop dispenser and incubated at 37 degrees C, 5% CO2, under a humidified atmosphere for 5 hours. Twenty-three nanoliters of compounds and controls (neutral control DMSO or positive control bortezomib at final concentration of 2.3 µM) were subsequently transferred by Kalypsys pintool. For primary screens, the MIPE collection was tested at 11-point dilutions (final concentrations range from 0.78 nM to 46 µM) and the NPC collection at 8-point dilutions (final concentrations range from 0.59 nM to 46 µM). Compounds tested in follow-up screens were assayed at 11-point dilutions. Cells were incubated for 48 hours, followed by addition of 3 uL of CellTiter-Glo (Promega). After a 15 min incubation at room temperature, samples were analyzed for luminescence intensity using a ViewLux High-throughput CCD imager equipped with clear filters.
# Potency means the concentration at half of the fitted maximal effect.
row,SMILES,Potency
1,c1ccc2nc(N3CCNCC3)ccc2c1,inactive
2,CCO[C@H]1O[C@@H]2OC3(C)CC[C@H]4[C@H](C)CC[C@@H]([C@H]1C)[C@@]24OO3,inactive
3,CCc1cc(OC)c(C[C@H](C)N)cc1OC,inactive
4,C=CC[C@]1(O)CC[C@H]2[C@@H]3CCC4=CC(=O)CCC4=C3C=C[C@@]21C,inactive
5,O=C(O)Cc1ccccc1,inactive
6,O=C(N[C@H]1N=C(c2ccccc2F)c2cccc3c2N(CC3)C1=O)c1cc2ccccc2[nH]1,inactive
7,CNC(=O)NC(O)C(Cl)(Cl)Cl (stereo not given),inactive
8,COP(=S)(OC)Oc1ccc(Sc2ccc(OP(=S)(OC)OC)cc2)cc1,inactive
9,COc1cc(N)c(Cl)cc1C(=O)NC1CN2CCC1CC2 (stereo not given),inactive
10,CCN(Cc1ccc(Cl)nc1)/C(=C/[N+](=O)[O-])NC,inactive
11,CC(Cc1ccccc1)NCc1ccccc1Cl (stereo not given),inactive
12,CCC(=O)O[C@H]1CC[C@H]2[C@@H]3CCC4=CC(=O)CC[C@]4(C)[C@H]3CC[C@]12C,inactive
13,CN1CCC(N(Cc2ccccc2)c2ccccc2)CC1,inactive
14,O=C(CCCCl)c1ccc(F)cc1,inactive
15,COc1ccc(OC)c(CC(C)N)c1 (stereo not given),inactive
16,OC(O)C(Cl)(Cl)Cl,inactive
17,CCCN(CCC)CCc1c[nH]c2ccccc12,inactive
18,CN1C(=O)CN=C(c2ccccc2)c2cc(Cl)ccc21,inactive
19,CCN(CC)C(C)C(=O)c1ccccc1 (stereo not given),inactive
20,NC(=O)OCCCc1ccccc1,inactive

row,SMILES,Potency
1,CCOC(C(=O)OCCN(C)C)(c1ccccc1)c1ccccc1,inactive
2,O=C(CCCN1CCC(n2c(=O)[nH]c3ccccc32)CC1)c1ccc(F)cc1,inactive
3,CC(Cc1ccc2c(c1)OCO2)NO (stereo not given),inactive
4,O=C(O)CCCCCCNC1c2ccccc2CCc2ccccc21,inactive
5,CCOC(=O)C1(c2ccccc2)CCN(CCc2ccc(N)cc2)CC1,inactive
6,CCCCCCCCC(=O)NCc1ccc(O)c(OC)c1,1 nM (active)
7,CN(C)CCc1c[nH]c2ccccc12,inactive
8,Cc1nnc2n1-c1sc(CCc3ccc(CC(C)C)cc3)cc1C(c1ccccc1Cl)=NC2C (stereo not given),26600 nM (active)
9,ClCc1cccc(Cl)c1,inactive
10,CC1N=C(N)OC1c1ccccc1 (stereo not given),inactive
11,Oc1ccc([C@H]2CNCc3c2ccc(O)c3O)cc1O,inactive
12,COc1ccc2c(C(=O)c3ccc(Cl)cc3)c(C)n(CC(=O)O)c2c1,inactive
13,CC[C@H](O)C(C[C@H](C)N(C)C)(c1ccccc1)c1ccccc1,inactive
14,COc1ccc2[nH]cc(CCN(C(C)C)C(C)C)c2c1,inactive
15,COP(=O)(OC)OC=C(Cl)Cl,inactive
16,C[C@@H]1C[C@@H]([C@H](O)CC2CC(=O)NC(=O)C2)C(=O)[C@@H](C)C1,266 nM (active) and 235 nM (active)
17,CC(C)C(Br)C(=O)NC(N)=O (stereo not given),inactive
18,CC(CC(C(N)=O)(c1ccccc1)c1ccccc1)N(C)C (stereo not given),inactive
19,CCOC(=O)c1cncn1C(C)c1ccccc1 (stereo not given),inactive
20,CN1C[C@@H](NS(=O)(=O)N(C)C)C[C@@H]2c3cccc4c3c(cn4C)C[C@H]21,inactive
